Assay outcomes as filed in PubChem.
An excerpt weighted towards active compounds, which were near 7.3% of everything screened.
SMN2 splice up = qHTS Assay for Enhancers of SMN2 Splice Variant Expression. actives 2.8% (n = 210,000). HEK293 SMN2-luciferase splicing reporter, luminescence, 30-36 h. AID 1458, 2008. Potency, µM (highest dose often 46.1 µM), for the others: at the top dose activity change, positive = activation, most hits filed as activators; also: % of control where 0% means no effect; nearly all actives have a fitted effect of over 55% in size
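qHTS luciferase splicing reporter: luminescence rises when SMN2 exon 7 is included in transfected HEK293 cells. Compound exposure lasted 30-36 h at 37C, with 4.5 mM final sodium butyrate as control, followed by a ONE-Glo read.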
NPC1 prom act = qHTS Assay for NPC1 Promoter Activators; Huh7 NPC1 promoter luciferase reporter, 24 h; Potency, µM (series often up to 9.22 µM), for inactives: top-dose activation, actives largely listed as activators; actives 2.4% (n = 320,000); also: % of control where 0% means no effect; nearly all actives have a fitted effect of over 60% in size
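Luminescence read-out of NPC1 promoter-driven luciferase in stably transfected Huh7 cells; compounds delivered in DMSO and left 24 h at 37C, 5% CO2, qHTS titration format.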
FLuc counter = qHTS profiling assay for firefly luciferase inhibitor/activator using purifed enzyme and Km concentrations of substrates (counterscreen for miR-21 project). Luciferin 4-monooxygenase (Photinus pyralis), P08659. purified FLuc, Km substrates, luminescence inhibition. Potency, µM (doses to about 57.5 µM), without a hit: top-dose activity change, negative = inhibition, usual class: inhibitors. actives 6.9% (n = 360,000). AID 588342, 2011;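 also: plate controls were vehicle for no effect and reference inhibitor for full effect; nearly all actives have a fitted effect of over 55% in size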
Target sequence (P08659 whole entry, looked up): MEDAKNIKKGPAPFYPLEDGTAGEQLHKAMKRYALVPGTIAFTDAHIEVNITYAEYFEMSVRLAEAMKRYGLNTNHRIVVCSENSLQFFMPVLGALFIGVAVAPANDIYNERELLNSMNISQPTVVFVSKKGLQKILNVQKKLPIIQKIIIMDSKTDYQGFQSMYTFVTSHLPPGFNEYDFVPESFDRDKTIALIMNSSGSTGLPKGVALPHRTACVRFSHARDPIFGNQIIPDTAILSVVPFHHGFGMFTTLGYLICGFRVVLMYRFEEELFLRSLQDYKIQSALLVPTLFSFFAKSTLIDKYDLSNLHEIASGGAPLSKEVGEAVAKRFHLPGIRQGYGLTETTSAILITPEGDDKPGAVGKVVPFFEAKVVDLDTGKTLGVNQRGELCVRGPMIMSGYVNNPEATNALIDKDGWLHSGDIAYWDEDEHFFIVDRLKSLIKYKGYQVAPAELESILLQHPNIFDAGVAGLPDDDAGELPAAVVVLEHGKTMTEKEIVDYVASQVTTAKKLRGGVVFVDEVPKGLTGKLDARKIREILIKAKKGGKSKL
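Purified P. pyralis luciferase, 10 nM final, with Km-level 10 uM D-luciferin and 10 uM ATP in 50 mM Tris acetate pH 7.5, 10 mM Mg acetate, 0.01% Tween-20, 0.05% BSA; 6-point qHTS titration about 60 µM downward; luminescence read.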
Rab9 promoter act = qHTS Assay for Rab9 Promoter Activators; Huh7 Rab9 promoter-luciferase reporter, luminescence, 24 h; Potency, µM (titrated, usually from 9.22 µM), inactives show at the highest dose activation, negative = inhibition, hits mostly activators; actives 2.8% (n = 320,000); also: % of control where 0% means no effect; nearly all actives have a fitted effect of over 60% in size
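Measured in stably transfected Huh7 cells bearing a Rab9 promoter–luciferase construct: 24 h compound treatment at 37 °C, followed by luminescence detection.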
KinaseGlo FLuc = Counterscreen for Luciferase (Kinase-Glo TM) Inhibition. Kinase-Glo luciferase, ATP luminescence, 8 min. Potency, µM (series often up to 38.3 µM), for inactives: at the highest dose activity change, negative = inhibition, actives largely listed as inhibitors. actives 0.28% (n = 200,000). AID 1379, 2008; also: % is scaled to controls: 0 for no effect and ±100 for the full control effect; nearly all actives have a fitted effect of over 60% in size
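Compound is pinned into ATP-containing buffer (10 uM ATP, imidazole pH 7.2, 7 mM MgCl2). Kinase-Glo luciferase reagent is then added. Light output is recorded following an 8-min room-temperature incubation.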
* = called active by the depositor; [ ] = dose if it differs, or a comment. Calls follow the shape of the dose curve; as a rule, active = well fitted curve in the direction sought with a large enough effect; inconclusive = small, poorly fitted or top-dose-only effect, or another doubt; inactive = no such curve, though single readings can be large; an effect the other way counts as inactive or inconclusive. Potency is read from the fitted curve at half-maximal effect.

For CC(C)=NNc1nc2sc3c(c2c(=O)[nH]1)CC(C)(C)OC3 the results were SMN2 splice up 0%, NPC1 prom act 1%, FLuc counter 15µM*, Rab9 promoter act -4% and KinaseGlo FLuc -3%.
`c1ccc(-c2cc3ccccc3[nH]2)cc1` gave NPC1 prom act inconclusive, FLuc counter 19µM* and Rab9 promoter act inconclusive.
For COc1cccc(Cn2c(=O)n(-c3cccc(Cl)c3)c(=O)c3c4c(sc32)CN(C(C)=O)CC4)c1 the results were SMN2 splice up 9% and FLuc counter 2%.
`Clc1nc2c(-c3ccccc3)nnn2c2ccccc12` gave NPC1 prom act 0%, FLuc counter 1.5µM* and Rab9 promoter act -1%.
For Cc1ccc(NC(=O)Cn2cc(S(=O)(=O)NC(C)C)c(S(=O)(=O)NC(C)C)c2)cc1Cl the results were FLuc counter 4%.
`Cc1ccc(C(=O)Nc2ccccc2C(=O)NCC2CCCO2)cc1` (stereo unspecified) gave NPC1 prom act -14%, FLuc counter 15µM* and Rab9 promoter act 9%.
Screening COc1cc(/C=C2\CCC(C3CCCC3)C2=O)cc(OC)c1OC (stereo unspecified) returned NPC1 prom act 3%, FLuc counter inconclusive and Rab9 promoter act 14%.
Cc1ccc(-c2csc(Cc3nc(-c4ccc5c(c4)CCC(=O)N5)cs3)n2)cc1 was read as NPC1 prom act -5%, FLuc counter inconclusive and Rab9 promoter act 1%.
CCOc1ccc(N2CC(NC(=O)C3CCCC3)CC2=O)cc1 (stereo unspecified) was read as FLuc counter -1%.
`O=C(CSc1ccc2nc(-c3ccccc3)cn2n1)NCC1CCCO1` (stereo unspecified) gave NPC1 prom act inconclusive, FLuc counter 19µM* and Rab9 promoter act inconclusive.
Screening CN(C)c1ccc(NC(=O)N2CCOCC2)cc1 returned SMN2 splice up inconclusive, NPC1 prom act 7%, FLuc counter 24µM*, Rab9 promoter act 9% and KinaseGlo FLuc -18%.
For CCn1cc(C(=O)N2CCN(c3ccccc3F)CC2)c(=O)c2cc(S(=O)(=O)N(C)C3CCCCC3)ccc21 the results were SMN2 splice up 4% and FLuc counter inconclusive.
For CCC(NC(=O)c1cc(COc2ccc(F)cc2Cl)on1)c1ccncc1 (stereo unspecified) the results were NPC1 prom act -1%, FLuc counter 21µM* and Rab9 promoter act -4%.
CC(C)(C)c1nnc(NC(=O)c2cccs2)s1 was read as NPC1 prom act 2.8µM*, FLuc counter 11µM*, Rab9 promoter act 2.8µM* and KinaseGlo FLuc -20%.
`CN(C)c1ccc(-c2cc(NCc3ccccc3)ncn2)cc1` gave SMN2 splice up 0.79µM* and KinaseGlo FLuc -5%.
`COc1ccc(C(=O)CC(=O)c2ccc(C(C)(C)C)cc2)cc1` gave SMN2 splice up -11% and KinaseGlo FLuc -9%.
CCOC(=O)c1ccc(Nc2c(-c3cccc(O)c3)nc3nc[nH]n23)cc1 was read as FLuc counter 6%.
Screening CC(C)=C(NC(=O)c1ccccc1)C(=O)N/N=C/c1ccc(O)cc1 returned SMN2 splice up 19%, NPC1 prom act -1%, FLuc counter 17µM*, Rab9 promoter act 1% and KinaseGlo FLuc -6%.
For CCOC(=O)c1ccc(NC(=O)CCCn2nc(C)c3sc4ccccc4c3c2=O)cc1 the results were FLuc counter -8%.
COc1ccc2oc(=O)c(C(C)=O)cc2c1 was read as SMN2 splice up -19%, NPC1 prom act -4%, FLuc counter 6%, Rab9 promoter act 1% and KinaseGlo FLuc -4%.
For O=C(COc1ccc(F)cc1)Nc1ccc(Cl)c(-c2nc3ccccc3[nH]2)c1 the results were FLuc counter -13%.
O=C1CCCC/C1=C/Nc1ccc2c(c1)OCO2 was read as SMN2 splice up inconclusive, NPC1 prom act 2.8µM*, FLuc counter 11µM*, Rab9 promoter act 3.5µM* and KinaseGlo FLuc -14%.
`CCc1ccccc1NC(=O)Cn1c(=O)n(-c2ccc(C)cc2)c(=O)c2cc(OC)c(OC)cc21` gave SMN2 splice up 13% and FLuc counter 8%.
`COc1cc(C(=O)O/N=C(\N)c2ccc([N+](=O)[O-])cc2)cc(OC)c1OC` gave SMN2 splice up 6%, NPC1 prom act -4%, FLuc counter 5%, Rab9 promoter act -2% and KinaseGlo FLuc -1%.
For COC(=O)C(Sc1nc(C)cc(C)c1C#N)c1ccccc1 (stereo unspecified) the results were SMN2 splice up inconclusive, NPC1 prom act -3%, FLuc counter 2%, Rab9 promoter act 0% and KinaseGlo FLuc 2%.
Screening COc1nc(C)ccc1-c1noc(-c2ccncc2)n1 returned SMN2 splice up 14µM*, NPC1 prom act inconclusive, FLuc counter 13µM*, Rab9 promoter act inconclusive and KinaseGlo FLuc -2%.
For CC(C)CN1C(=O)c2ccc(C(=O)Nc3ccc(OCC(=O)O)cc3)cc2C1=O the results were NPC1 prom act -3%, FLuc counter 6.7µM* and Rab9 promoter act -4%.
For COc1cc(/C=N/Nc2nc3ccccc3o2)cc(OC)c1O the results were SMN2 splice up -6%, NPC1 prom act 1%, FLuc counter 15µM*, Rab9 promoter act 8% and KinaseGlo FLuc -1%.
CCOc1ccc(-c2cc(C(=O)N3CCCC3)c3ccccc3n2)cc1 was read as NPC1 prom act 3.5µM*, FLuc counter 0.48µM* and Rab9 promoter act 1.4µM*.
CN(C)CCCNc1cc(-c2ccccc2)nc2cc(-c3cccc(F)c3)nn12 was read as NPC1 prom act 1%, FLuc counter 0% and Rab9 promoter act 1%.
Screening C/C(=N\Nc1nc2ccccc2[nH]1)c1ccc([N+](=O)[O-])cc1 returned NPC1 prom act 0%, FLuc counter -16% and Rab9 promoter act -5%.
`COc1ccc(Oc2nnc(C)c3ccccc23)cc1` gave SMN2 splice up inconclusive, NPC1 prom act 2.5µM*, FLuc counter 12µM*, Rab9 promoter act 4µM* and KinaseGlo FLuc 14%.
Screening O=C(N/N=C/c1cccc(O)c1)c1ccc(COc2ccc3c(c2)CCC3)o1 returned SMN2 splice up -27%, NPC1 prom act inconclusive, FLuc counter 19µM*, Rab9 promoter act inconclusive and KinaseGlo FLuc -5%.
`COc1ccc(C2=C(C)C(=O)N(Cc3ccc(C(=O)Nc4cc(C)ccc4C)cc3)S2(=O)=O)cc1` gave FLuc counter 0%.
